# From PubChem BioAssay (EPA / NIEHS)
# Results filed as inconclusive are left out. Active and inactive are the calls of the source. How the source made its calls, unless noted: active means hit-call score of the fitted dose curve at least 0.9, where 1 is the maximum; inactive means score below 0.9.
# Tests used:
# [1] = molecular target: human Retinoid X Receptor beta (RXRb), RXRB (gene 6257) (UniProt P28702); assay: ATG_RXRb_TRANS: Attagene TRANS-FACTORIAL HepG2 Assay for human Retinoid X Receptor beta (RXRb) (AID 2283013; active means hit-call score of the fitted dose curve at least 0.9, where 1 is the maximum)
# human Retinoid X Receptor beta (RXRb), RXRB (gene 6257), sequence (P28702 whole entry, looked up, the tested form may be a part): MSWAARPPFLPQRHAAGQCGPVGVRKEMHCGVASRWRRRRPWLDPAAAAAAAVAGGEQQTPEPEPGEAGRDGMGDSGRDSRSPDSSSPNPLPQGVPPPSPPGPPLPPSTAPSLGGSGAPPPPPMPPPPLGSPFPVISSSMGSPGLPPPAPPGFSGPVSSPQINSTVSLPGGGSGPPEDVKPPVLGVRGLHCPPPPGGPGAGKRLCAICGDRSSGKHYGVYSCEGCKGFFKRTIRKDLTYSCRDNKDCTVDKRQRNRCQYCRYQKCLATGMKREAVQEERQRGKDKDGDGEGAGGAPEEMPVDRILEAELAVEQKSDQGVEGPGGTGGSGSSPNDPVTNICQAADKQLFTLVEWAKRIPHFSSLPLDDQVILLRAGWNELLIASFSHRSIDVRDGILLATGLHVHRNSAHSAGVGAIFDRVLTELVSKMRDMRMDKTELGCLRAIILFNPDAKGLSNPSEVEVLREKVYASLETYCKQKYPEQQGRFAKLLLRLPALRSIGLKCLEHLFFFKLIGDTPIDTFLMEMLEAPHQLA
# How it was run: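 Chimeric receptor-Gal4 activity was assessed in transiently transfected human HepG2 cells after 24 h exposure. Transcripts from GAL4-UAS reporters were quantified by fluorescent RT-PCR and capillary electrophoresis, with DMSO as negative control and baseline.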
# [2] = read-out: E-selectin (Homo sapiens) (UniProt P16581); assay: BSK_3C_Eselectin: BioMAP Diversity Plus: 3C Assay for Eselectin Biomarker Activity (AID 2283015); conditions: primary human endothelial cells (HUVEC); actives raise or lower the signal;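 on outcome: cell surface E-selectin protein quantified by ELISA 24 h after dosing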
# How it was run: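 Endpoint derived by bidirectional fitting against DMSO vehicle; signal is ELISA-detected E-selectin from primary HUVEC at 24 h post-dosing, with parallel SRB staining (0.1% SRB, 560 nm) flagging cytotoxicity.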
# [3] = read-out: Monocyte Chemoattractant Protein-1 (MCP1), CCL2 (gene 6347); assay: BSK_3C_MCP1: BioMAP Diversity Plus: 3C Assay for Monocyte Chemoattractant Protein-1 (MCP1) Biomarker Activity (AID 2283017); conditions: primary human endothelial cells (HUVEC); actives raise or lower the signal
# How it was run: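 Using human vascular primary endothelium, researchers measured MCP-1 by ELISA 24 h after treatment, with DMSO serving as negative control for bidirectional fitting.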
# [4] = read-out: Monocyte Chemoattractant Protein-1 (MCP1), CCL2 (gene 6347); assay: BSK_4H_MCP1: BioMAP Diversity Plus: 4H Assay for Monocyte Chemoattractant Protein-1 (MCP1) Biomarker Activity (AID 2283018); conditions: primary human endothelial cells (HUVEC); actives raise or lower the signal
# How it was run: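 Endothelial cells from umbilical vein were treated with test chemical, then after 24 h MCP-1 levels were quantified by ELISA; endpoint values came from bidirectional fitting with DMSO as baseline of activity.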
# [5] = read-out: Human Leukocyte Antigen - DR isotype (HLADR), HLA-DRA (gene 3122); assay: BSK_3C_HLADR: BioMAP Diversity Plus: 3C Assay for Human Leukocyte Antigen - DR isotype (HLADR) Biomarker Activity (AID 2283019); conditions: primary human endothelial cells (HUVEC); actives raise or lower the signal;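 on outcome: ELISA of cell-surface HLA-DR on HUVEC 24 h after dosing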
# How it was run: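 Compound added to primary HUVEC cultures, 24 h incubation, then HLA-DR determined by ELISA; endpoint derived by bidirectional fitting relative to DMSO negative control.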
# [6] = read-out: Interleukin-8 (IL8), CXCL8 (gene 3576); assay: BSK_3C_IL8: BioMAP Diversity Plus: 3C Assay for Interleukin-8 (IL8) Biomarker Activity (AID 2283020); conditions: primary human endothelial cells (HUVEC); actives raise or lower the signal
# How it was run: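 Endothelial primary cells of human umbilical vein origin are dosed with chemical; after 24 h the IL-8 biomarker is measured by ELISA, and concentration–response is fitted in both directions versus DMSO.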
# [7] = read-out: Monokine induced gamma interferon (MIG), CXCL9 (gene 4283); assay: BSK_3C_MIG: BioMAP Diversity Plus: 3C Assay for Monokine induced gamma interferon (MIG) Biomarker Activity (AID 2283021); conditions: primary human endothelial cells (HUVEC); actives raise or lower the signal;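 on AC50: MIG protein level measured by immunoassay in the treated endothelial cultures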
# How it was run: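 Endothelial primary cells (human umbilical vein) are dosed with test chemical in the 3C system. MIG levels are measured by ELISA at 24 h and fitted in both directions relative to DMSO.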
# [8] = BSK_3C_SRB: Viability Assessment in the BioMAP Diversity Plus: 3C Assay (AID 2283023); conditions: primary human endothelial cells (HUVEC);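 further: fitted both ways against DMSO so a hit may be signal rise or drop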
# How it was run: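 Overt cytotoxicity is gauged in parallel confluent HUVEC cultures by SRB total-protein staining at the time of biomarker measurement, 24 h after dosing. Gain or loss of signal is fitted versus DMSO.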
# [9] = read-out: Matrix Metallopeptidase 1 (MMP1), MMP1 (gene 4312); assay: BSK_BE3C_MMP1: BioMAP Diversity Plus: BE3C Assay for Matrix Metallopeptidase 1 (MMP1) Biomarker Activity (AID 2283024); conditions: primary human bronchial epithelial cells; actives raise or lower the signal
# How it was run: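 MMP1 signal, measured by ELISA after a 24 h chemical exposure of human primary bronchial epithelial cells, is analysed with bidirectional fitting using DMSO as negative control.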
# [10] = BSK_3C_Vis: BioMAP Diversity Plus: 3C Assay for Morphology Visualization (AID 2283025); conditions: primary human endothelial cells (HUVEC);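 further: fitted both ways so gain or loss versus DMSO counts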
# How it was run: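 Morphology read by light microscopy serves as a background control for the multiplexed 3C assay in human umbilical vein endothelial cells, taken 24 h after dosing, with DMSO as the negative control and bidirectional curve fitting.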
# [11] = read-out: Thrombomodulin, THBD (gene 7056); assay: BSK_3C_Thrombomodulin: BioMAP Diversity Plus: 3C Assay for Thrombomodulin Biomarker Activity (AID 2283029); conditions: primary human endothelial cells (HUVEC); actives raise or lower the signal
# How it was run: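 Endothelial cells from umbilical vein are dosed with test chemical and incubated 24 h. Thrombomodulin is then quantified by ELISA, with DMSO serving as negative control and activity baseline.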
# [12] = read-out: Urokinase-type plasminogen activator receptor (uPAR), PLAUR (gene 5329); assay: BSK_4H_uPAR: BioMAP Diversity Plus: 4H Assay for Urokinase-type plasminogen activator receptor (uPAR) Biomarker Activity (AID 2283030); conditions: primary human endothelial cells (HUVEC); actives raise or lower the signal
# How it was run: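 Endpoint derived via bidirectional curve fitting against DMSO baseline; readout was ELISA detection of uPAR on umbilical vein endothelial cells at 24 h post-treatment, with SRB-stained parallel cultures assessing cytotoxicity.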
# [13] = molecular target: Retinoic acid receptor RXR-alpha (Homo sapiens) (UniProt P19793); assay: ATG_RXRa_TRANS: Attagene TRANS-FACTORIAL HepG2 Assay for human Retinoid X Receptor alpha (RXRa) (AID 2283012; active means hit-call score of the fitted dose curve at least 0.9, where 1 is the maximum)
# Retinoic acid receptor RXR-alpha (Homo sapiens), sequence (P19793 whole entry, looked up, the tested form may be a part): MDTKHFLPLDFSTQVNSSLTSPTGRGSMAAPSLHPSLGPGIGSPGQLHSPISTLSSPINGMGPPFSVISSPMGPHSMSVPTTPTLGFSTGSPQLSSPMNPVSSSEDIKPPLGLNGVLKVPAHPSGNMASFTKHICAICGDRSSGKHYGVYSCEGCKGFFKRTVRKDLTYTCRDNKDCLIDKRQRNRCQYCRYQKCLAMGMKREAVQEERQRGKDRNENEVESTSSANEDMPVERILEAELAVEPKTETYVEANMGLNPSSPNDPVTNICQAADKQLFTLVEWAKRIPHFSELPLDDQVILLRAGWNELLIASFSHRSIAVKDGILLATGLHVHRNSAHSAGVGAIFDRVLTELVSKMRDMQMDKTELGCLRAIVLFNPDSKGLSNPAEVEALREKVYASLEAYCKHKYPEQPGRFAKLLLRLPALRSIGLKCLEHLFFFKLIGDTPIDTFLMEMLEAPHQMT
# How it was run: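 Measures exogenous chimeric NR-GAL4 activity in transfected HepG2 liver cells after 24 h of dosing. Induced reporter mRNA was detected by RT-PCR with capillary electrophoresis, and gain of signal was analysed against DMSO.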
# [14] = molecular target: human Vitamin D Receptor (VDR), VDR (gene 7421) (UniProt P11473); assay: ATG_VDR_TRANS: Attagene TRANS-FACTORIAL HepG2 Assay for human Vitamin D Receptor (VDR) (AID 2283022; active means hit-call score of the fitted dose curve at least 0.9, where 1 is the maximum)
# human Vitamin D Receptor (VDR), VDR (gene 7421), sequence (P11473 whole entry, looked up): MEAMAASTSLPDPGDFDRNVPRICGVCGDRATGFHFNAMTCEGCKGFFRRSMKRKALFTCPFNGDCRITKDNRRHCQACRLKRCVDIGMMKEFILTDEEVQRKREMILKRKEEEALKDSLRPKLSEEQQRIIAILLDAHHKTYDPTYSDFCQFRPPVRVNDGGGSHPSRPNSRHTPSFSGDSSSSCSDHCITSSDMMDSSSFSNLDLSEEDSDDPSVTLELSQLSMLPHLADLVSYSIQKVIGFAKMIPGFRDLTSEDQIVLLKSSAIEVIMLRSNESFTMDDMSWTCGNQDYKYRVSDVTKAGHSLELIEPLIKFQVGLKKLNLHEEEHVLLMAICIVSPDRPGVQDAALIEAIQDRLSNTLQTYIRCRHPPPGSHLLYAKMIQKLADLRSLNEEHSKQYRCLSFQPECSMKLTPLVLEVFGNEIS
# How it was run: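 Multiplexed TRANS reporter in HepG2; 24 h treatment; reporter mRNA by RT-PCR plus capillary electrophoresis; upregulation scored relative to DMSO.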
# [15] = read-out: Pselectin, SELP (gene 6403); assay: BSK_4H_Pselectin: BioMAP Diversity Plus: 4H Assay for Pselectin Biomarker Activity (AID 2283026); conditions: primary human endothelial cells (HUVEC); actives raise or lower the signal
# How it was run: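 Endothelial primary cells (human umbilical vein) are dosed, incubated 24 h, and assayed for surface P-selectin by ELISA; responses in either direction are fitted relative to the DMSO negative control.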
# [16] = BSK_4H_SRB: Viability Assessment in the BioMAP Diversity Plus: 4H Assay (AID 2283027); conditions: primary human endothelial cells (HUVEC);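 further: cells exposed to compound for 24 h before staining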;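 on AC50: curves fitted both ways versus DMSO so AC50 may be loss or gain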
# How it was run: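 Cytotoxicity read-out in primary human endothelial cells: after 24 h compound exposure, cells were TCA-fixed (10%), stained with 0.1% SRB and absorbance taken at 560 nm. Values fitted in both directions relative to DMSO.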
# [17] = read-out: Interleukin-1 alpha (IL1a), IL1A (gene 3552); assay: BSK_BE3C_IL1a: BioMAP Diversity Plus: BE3C Assay for Interleukin-1 alpha (IL1a) Biomarker Activity (AID 2283016); conditions: primary human bronchial epithelial cells; actives raise or lower the signal
# How it was run: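 Signal from IL-1a ELISA, taken 24 h after chemical dosing of human bronchial epithelial cells, is compared with DMSO as baseline using bidirectional curve fitting.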
# [18] = BSK_BE3C_SRB: Viability Assessment in the BioMAP Diversity Plus: BE3C Assay (AID 2283028); conditions: primary human bronchial epithelial cells
# How it was run: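 SRB total-protein staining (0.1%, after TCA fixation) of chemically dosed human bronchial epithelial primary cells at 24 h; DMSO serves as the negative control for bidirectional curve fitting.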
# E-selectin (Homo sapiens), sequence (P16581 whole entry, looked up): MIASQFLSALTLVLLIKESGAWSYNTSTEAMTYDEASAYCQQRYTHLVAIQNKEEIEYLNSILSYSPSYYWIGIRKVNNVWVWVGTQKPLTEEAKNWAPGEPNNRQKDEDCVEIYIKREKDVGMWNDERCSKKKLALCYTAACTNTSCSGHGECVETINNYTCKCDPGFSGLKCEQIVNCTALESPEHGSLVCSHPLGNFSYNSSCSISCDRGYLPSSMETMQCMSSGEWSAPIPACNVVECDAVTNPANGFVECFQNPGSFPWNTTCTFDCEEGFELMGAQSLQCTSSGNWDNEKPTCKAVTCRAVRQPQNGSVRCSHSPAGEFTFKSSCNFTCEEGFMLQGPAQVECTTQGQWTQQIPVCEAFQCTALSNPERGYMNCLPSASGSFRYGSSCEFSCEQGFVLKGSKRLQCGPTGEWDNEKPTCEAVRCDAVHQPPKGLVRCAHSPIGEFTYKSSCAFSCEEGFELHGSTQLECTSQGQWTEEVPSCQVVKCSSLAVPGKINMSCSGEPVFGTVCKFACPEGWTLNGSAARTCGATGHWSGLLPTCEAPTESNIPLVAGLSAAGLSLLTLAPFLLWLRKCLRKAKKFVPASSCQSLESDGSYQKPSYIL
smiles,measurement,setting,value
Clc1ccc(C(c2ccc(Cl)cc2)C(Cl)Cl)cc1,AC50,[1],33.4 µM (active)
same,AC50,[2],29.7 µM (active)
same,AC50,[3],13.9 µM (active)
same,AC50,[4],10.2 µM (active)
same,AC50,[5],14.4 µM (active)
same,AC50,[6],15 µM (active)
same,AC50,[7],35.2 µM (active)
same,AC50,[8],19.3 µM (active)
same,AC50,[9],13.7 µM (active)
same,AC50,[10],37.3 µM (active)
same,outcome,[11],inactive
same,AC50,[12],31.4 µM (active)
CC(C)(C)OOC(=O)c1ccccc1,outcome,[13],inactive
same,outcome,[2],inactive
same,outcome,[3],inactive
same,outcome,[4],inactive
same,outcome,[5],inactive
same,outcome,[6],inactive
same,outcome,[7],inactive
same,outcome,[14],inactive
same,outcome,[8],inactive
same,outcome,[9],inactive
same,outcome,[10],inactive
same,outcome,[15],inactive
same,outcome,[16],inactive
same,outcome,[11],inactive
same,outcome,[12],inactive
O=C(Nc1ccccc1)c1ccccc1I,outcome,[1],inactive
same,outcome,[2],inactive
same,outcome,[17],inactive
same,outcome,[3],inactive
same,outcome,[4],inactive
same,outcome,[5],inactive
same,outcome,[6],inactive
same,outcome,[7],inactive
same,outcome,[8],inactive
same,outcome,[9],inactive
same,outcome,[10],inactive
same,outcome,[16],inactive
same,outcome,[11],inactive
same,outcome,[12],inactive
CC(C)(C)C(O)(CCc1ccc(Cl)cc1)Cn1cncn1 (stereo not drawn),outcome,[2],inactive
same,outcome,[17],inactive
same,outcome,[3],inactive
same,outcome,[4],inactive
same,outcome,[5],inactive
same,outcome,[6],inactive
same,outcome,[7],inactive
same,outcome,[8],inactive
same,outcome,[9],inactive
same,outcome,[10],inactive
same,outcome,[16],inactive
same,outcome,[18],inactive
same,outcome,[11],inactive
Cc1ccc(N)c(N)c1,outcome,[17],inactive
same,outcome,[3],inactive
same,outcome,[4],inactive
same,AC50,[5],7.53 µM (active)
same,AC50,[6],3.17 µM (active)
same,outcome,[7],inactive
same,outcome,[8],inactive
same,outcome,[9],inactive
same,outcome,[10],inactive
same,AC50,[16],4.08 µM (active)
same,outcome,[11],inactive
same,outcome,[12],inactive
CCCCCOC(=O)c1ccccc1C(=O)OCCCCC,outcome,[2],inactive
same,outcome,[3],inactive
same,outcome,[4],inactive
same,outcome,[6],inactive
same,outcome,[7],inactive
same,AC50,[8],32.2 µM (active)
same,outcome,[9],inactive
same,AC50,[10],39 µM (active)
same,AC50,[15],20 µM (active)
same,outcome,[11],inactive
same,outcome,[12],inactive
C[N+](C)(C)CC1CO1 (stereo not drawn),outcome,[2],inactive
same,outcome,[3],inactive
same,outcome,[4],inactive
same,outcome,[5],inactive
same,outcome,[6],inactive
same,outcome,[7],inactive
same,outcome,[8],inactive
same,outcome,[9],inactive
same,outcome,[10],inactive
same,outcome,[16],inactive
same,outcome,[18],inactive
same,outcome,[11],inactive
same,outcome,[12],inactive
Clc1ccc(C(c2ccc(Cl)cc2)C(Cl)(Cl)Cl)cc1,AC50,[3],26.9 µM (active)
same,AC50,[6],22.7 µM (active)
same,AC50,[7],34.5 µM (active)
same,AC50,[8],28.5 µM (active)
same,outcome,[9],inactive
same,AC50,[10],37.3 µM (active)
same,AC50,[15],14.9 µM (active)
same,AC50,[16],30.5 µM (active)
same,outcome,[11],inactive
same,AC50,[12],31 µM (active)
CCC(C)c1ccc(O)cc1 (stereo not drawn),outcome,[3],inactive
same,outcome,[4],inactive
same,outcome,[6],inactive
same,outcome,[7],inactive
same,outcome,[8],inactive
same,outcome,[9],inactive
same,outcome,[10],inactive
same,outcome,[18],inactive
same,outcome,[11],inactive
same,outcome,[12],inactive
CN(C)C(=O)Nc1ccc(Cl)cc1,outcome,[17],inactive
same,outcome,[3],inactive
same,outcome,[4],inactive
same,outcome,[6],inactive
same,outcome,[7],inactive
same,outcome,[8],inactive
same,outcome,[9],inactive
same,outcome,[10],inactive
same,outcome,[15],inactive
same,outcome,[16],inactive
same,outcome,[18],inactive
same,outcome,[11],inactive
same,outcome,[12],inactive
